In the library only some 6.4% were active in any assay of this set; here they are far more common.
RORgamma inh: inhibitors of mouse ROR gamma transcriptional activity | P51450 | Drosophila S2 Gal4-RORgamma UAS-luciferase reporter, 20 h | Potency, µM (top dose mostly 53.6 µM), usual class: inhibitors | hit rate 5.4% among 310,000; also: nearly all actives have a fitted effect of over 60% in size
Target sequence (P51450 whole entry, looked up, the tested form may be a part): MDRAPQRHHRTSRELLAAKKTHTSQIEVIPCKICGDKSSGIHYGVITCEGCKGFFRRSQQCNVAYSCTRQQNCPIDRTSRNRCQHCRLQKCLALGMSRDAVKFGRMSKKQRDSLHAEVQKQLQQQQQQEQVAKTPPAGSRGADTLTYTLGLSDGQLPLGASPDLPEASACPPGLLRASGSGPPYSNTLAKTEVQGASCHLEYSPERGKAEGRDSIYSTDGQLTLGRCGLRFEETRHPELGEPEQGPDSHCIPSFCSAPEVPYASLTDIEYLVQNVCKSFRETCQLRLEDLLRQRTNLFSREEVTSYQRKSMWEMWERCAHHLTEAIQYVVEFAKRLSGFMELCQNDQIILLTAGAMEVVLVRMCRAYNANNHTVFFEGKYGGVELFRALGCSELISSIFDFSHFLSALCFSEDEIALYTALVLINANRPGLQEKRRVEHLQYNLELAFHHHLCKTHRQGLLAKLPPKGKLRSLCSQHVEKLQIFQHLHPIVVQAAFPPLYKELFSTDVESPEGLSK
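In this cell-based reporter format, copper sulfate (700 uM final) drives Gal4–ROR gamma fusion expression from a metallothionein promoter in Drosophila Schneider cells; compounds preincubated 1 hr, reporter read after 20 hr at ambient temperature.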
KinaseGlo FLuc: blocks Kinase-Glo luciferase, a counter-screen artifact; Kinase-Glo luciferase, ATP luminescence, 8 min; Potency, µM (series often up to 38.3 µM), hits mostly inhibitors; hit rate 0.28% among 200,000; also: nearly all actives have a fitted effect of over 60% in size
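Recombinant Kinase-Glo luciferase, 10 uM ATP (linear range), luciferin; imidazole pH 7.2 / KCl / MgCl2 / Tween / BSA buffer; 8 min RT; luminescence.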
Gal4-VP16 FLuc: Gal4-VP16 reporter inhibition counter-screen. AID 2546. hit rate 3.5% among 310,000. Drosophila S2 Gal4-VP16 UAS-luciferase, luminescence, 20 h. Potency, µM (highest dose often 53.6 µM), hits mostly inhibitors;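 also: Gal4-VP16 expression switched on by copper sulfate through the metallothionein promoter; nearly all actives have a fitted effect of over 50% in size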
Numbers stand for hits; – = inactive; ? = inconclusive; · = no result shown; [ ] = remark or other dose. Calls follow the shape of the dose curve; as a rule, active = well fitted curve in the direction sought with a large enough effect; inconclusive = small, poorly fitted or top-dose-only effect, or another doubt; inactive = no such curve, though single readings can be large; an effect the other way counts as inactive or inconclusive.

SMILES	RORgamma inh	KinaseGlo FLuc	Gal4-VP16 FLuc
COc1ccc(-c2cc(-c3ccccc3)n[nH]2)c(O)c1	4µM	–	–[10 µM]
O=[N+]([O-])c1ccc(Sc2nnnn2-c2ccccc2)nc1	3.5µM	–	?
CCOC(=O)Cc1c(C)nc2c(-c3ccc(Cl)cc3)c[nH]n2c1=O	5.6µM	–	16µM
CC(=O)c1sc(Nc2nc3ccc(F)cc3s2)nc1C	3.2µM	–	11µM
O=C(O)CNS(=O)(=O)c1ccc2c(c1)Cc1cc(S(=O)(=O)NCC(=O)O)ccc1-2	–	·	–
COc1cc(-c2[nH]ncc2CN2CCN(Cc3cccs3)CC2)cc(OC)c1OC	–	·	–
Cc1nn(CC(=O)N/N=C/c2cccs2)c(C)c1[N+](=O)[O-]	?	·	–
S=C(NCCc1ccc(Cl)cc1)Nc1ccc(Cl)cc1Cl	5.6µM	–	4.5µM
O=C(/C=C/c1ccccc1Cl)c1ccccc(=O)c1O	3.5µM	–	5.6µM
COc1cc(CN(C)Cc2cc(=O)n3ccsc3n2)ccc1OC(F)F	–	–	16µM
Cn1cc(Cl)c(C(=O)Nc2nccs2)n1	–	·	–
CSc1ccccc1NC(=O)COc1ccc(Cl)cc1	–	–	?
COc1cccc(Sc2nc(-c3ccccc3)ncc2S(C)(=O)=O)c1	–	·	–
Cn1c(CNc2cccc(Cl)c2)nnc1SCC#N	–	–	–
Cc1cnc(C(=O)OCc2ccc(Br)cc2)cn1	–	·	–
CCc1c(C)nc2c(-c3ccccc3)c(C)[nH]n2c1=O	11.2µM	·	?
CC(C)N1CCN(Cc2ccc(OC3CCCC3)cc2)CC1CCO (stereo not drawn)	–	·	–
COc1cccc(NC(=S)N/N=C2\CC(C)(C)Oc3ccc(O)cc32)c1	7.1µM	–	4.5µM
CN(C)S(=O)(=O)N1CCC(Oc2cccc(C(=O)N3CCSCC3)c2)CC1	?	·	–
CC(C)NC(=S)N1CCN(C/C=C/c2ccccc2)CC1	–	–	–
O=C(NCc1ccccc1Cl)C1CCC(CNc2nc(=S)[nH]c3ccccc23)CC1 (stereo not drawn)	–	–	–
Cc1ccccc1C(=O)Nc1nnc(CC(=O)N/N=C/c2ccco2)s1	–	·	–
COCCN(C(=S)Nc1ccc(C)c(C)c1)C(C)c1ccco1 (stereo not drawn)	4.5µM	–	?
Cc1ccc(-c2nc(CN(C)Cc3ccc4nccnc4c3)c(C)o2)s1	–	·	–
O=C(Nc1ccc2ncccc2c1)c1cccc(Br)c1	–	·	–
SMILES	RORgamma inh	KinaseGlo FLuc	Gal4-VP16 FLuc
O=C(Cc1ccccc1)NCC(=O)N/N=C/c1cccs1	–	·	–
COc1ccc(OCC(=O)Sc2ccc(C)cc2)cc1	3.16µM	–	–
N.N.N.N.N.N.N.N.N.N.N.N.N.N.O.O.[Cl-].[Cl-].[Cl-].[Cl-].[Cl-].[Cl-].[Ru].[Ru].[Ru]	·	–	·
COc1cccc2c1O/C(=N\O)C(C(=O)Nc1cccc(Br)c1)C2 (stereo not drawn)	–	·	–
COc1ccc(-c2nc3cnc(OC)nc3n(C)c2=O)cc1	–	·	–
Cc1cccc(NC(=S)NC(C)(C)CC(C)(C)C)c1	2.2µM	–	8.9µM
Cc1c(NC(=O)c2ccc(-c3ccc([N+](=O)[O-])cc3Cl)o2)c(=O)n(-c2ccccc2)n1C	–	–	–
N#Cc1ccc(NC(=S)Nc2ccccc2)cc1	–	–	–
COc1ccc(-n2c(-c3ccc(Cl)cc3)c[n+]3c2CCc2ccccc2-3)cc1	?	–	13µM
Nc1cccc(Oc2ccc3c(c2)C(=O)N(CC2CCCO2)C3=O)c1 (stereo not drawn)	?	·	–
O=C(NN=C1CCCC1)c1[nH]c2ccc(Cl)cc2c1-c1ccccc1	11µM	·	?
CN1CCCC(OC(=O)c2ccc(C(C)(C)C)cc2)C1 (stereo not drawn)	–	·	–
Cc1ccc(NC(=O)C(C)N2C(=O)c3ccccc3C2=O)cc1C (stereo not drawn)	–	·	–
CN(C)/N=C/c1c(O)ccc2ccccc12	–	–	–
COc1ccc(S(=O)(=O)Cc2ccc(C(=O)NC3CCCCC3)o2)cc1	–	·	–
O=C(N/N=C/c1ccc2c(c1)OCO2)c1ccc(Cl)cc1Cl	–	·	–
COc1ccc(CN2CCN(Cc3cc4ccccc4o3)CC2CCO)cc1C (stereo not drawn)	–	·	–
COc1cc(NS(=O)(=O)c2ccc(NC(=S)NC(=O)/C=C/c3ccco3)cc2)ncn1	–	–	–
COc1ccc(C(=O)NCc2nnc(SCC(=O)Nc3nnc(C)s3)o2)cc1OC	?	–	–
CC(C)(C)S(=O)(=O)c1cnc2c(-c3ccc(Cl)cc3)cnn2c1N	2.8µM	–	–
O=C1NC(=S)N(C(=O)c2ccc(F)cc2)/C1=C/c1cccnc1	–	·	–
Cc1ccc(-c2nnc(Sc3nc4ccccc4o3)c3ccccc23)cc1	8.9µM	–	?
Cc1nonc1NC(=O)CSc1nnnn1-c1ccccc1	–	·	–
Cc1cccc(NC(=O)COc2ccc(-c3nn(C)c(=O)c4ccccc34)cc2)c1	–	·	–
Cc1cc(NC(=O)c2ccccc2F)n(-c2nc3ccccc3[nH]2)n1	1.1µM	–	4.5µM
SMILES	RORgamma inh	KinaseGlo FLuc	Gal4-VP16 FLuc
C=CCn1c(-c2cccn(Cc3ccc(Cl)cc3Cl)c2=O)n[nH]c1=S	2.51µM	–	10µM
S=C(NCc1ccccc1)N1CCn2cccc2C1c1ccncc1 (stereo not drawn)	4µM	–	–
C/C(=N\NC(N)=O)C1(C)CCCCC1	–	–	–
C[C@@H](C(=O)Nc1ccc2ccccc2c1)[C@@H]1C[C@@]1(C)[C@@H](NS(=O)(=O)c1ccc(-c2ccccc2)cc1)c1ccccc1	–	–	–
CC1=NN(C(N)=S)C(=O)C1N=Nc1ccc(Cl)cc1Cl (stereo not drawn)	0.45µM	·	0.63µM
CCN(c1ccccc1)S(=O)(=O)c1ccc(C(=O)NCCCn2ccnc2)cc1	–	–	–
CC(C)CCn1cnc2c(oc3nc4c(cc32)CCCC4)c1=O	10µM	·	?
COC(=NC(C)C)NC(C)C	–	·	–
CCCOc1cccc(-c2cc(C(=O)NN)c3ccccc3n2)c1	11µM	–	?
O=[N+]([O-])c1ccc(CN2CCN(Cc3c[nH]c4ccccc34)CC2)cc1	–	–	–
COc1ccc([C@]23Cc4cc(OC)c(OC)cc4C(O2)c2c(c4ccccc4oc2=O)O3)cc1	–[10 µM]	·	–[10 µM]
Cc1ccccc1OCC(O)CN1CCN(CCN2C(=O)c3cccc4cccc(c34)C2=O)CC1 (stereo not drawn)	–	–	–
Cc1cc(=O)[nH]c(N/N=C/c2ccccc2C(F)(F)F)n1	–	–	–
COC(=O)c1ccc(/C=C2/SC(=S)N(CCCC(=O)Nc3ccccn3)C2=O)cc1	1.1µM	–	1.8µM
CC(C)CN1C(=O)N(c2ccc(Cl)cc2)C(C)(O)CC1(C)C (stereo not drawn)	–	·	–
O=C(CCN1C(=O)c2ccccc2C1=O)NC(=S)Nc1ccccc1	13µM	–	?
CCOc1ccc(N2C(=O)CC(NNc3nc4ccccc4s3)C2=O)cc1 (stereo not drawn)	–	·	?
Cc1cc(C)cc(NC(=O)N2CCNC(=O)C2CC(=O)Nc2cc(Cl)ccc2Cl)c1 (stereo not drawn)	?	·	–
C[C@]12CCC(O)CC1=CCC1C2CC[C@]2(C)/C(=N\NC(N)=S)CCC12 (stereo partly drawn)	13µM	·	–
O=C1C=CC2(OCCCO2)C(Br)=C1	–[10 µM]	·	–[10 µM]
CC(=O)c1c2c3c(c(Br)ccc3n(C)c1=O)C(=O)c1ccccc1-2	–	·	–
CCc1nnc(NS(=O)(=O)c2ccc(NC(=O)c3ccccc3O)cc2)s1	–	·	–
